This passage reports growth results from PubChem BioAssay (NCI).

“And” between values parts separate entries of the source, which are not always exact repeats. Equal values may be shown once. This is part of a sample that, as a whole, favours compounds with a hit. Of some 83,000 tested, about 20% had one in any assay.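 48-hour exposure, single concentration, 96-well plates; percent growth endpoint where 0 means no net growth. Active: below 10.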 Values without a mark were called inactive. The source made the active and inactive calls.

The test deals with MDA-MB-468 breast. The experiment in a line: NCI-60 one-dose screen, 48 h (100 = growth as untreated, 0 = no growth, -100 = all killed). Particulars: 10 µM unless noted.
Turning to `CC(=O)O[C@H]1CC[C@]2(C)[C@H]3CC=C4[C@@H]5[C@H](C)[C@@H](C)CC[C@]5(C(=O)NCCNCCNCCN)CC[C@@]4(C)[C@]3(C)CC[C@H]2C1(C)C`, the growth was 69.2%.

Consider `O=C1OCC2=C1C(c1cccc(Cl)c1)c1cc3c(cc1N2CCO)OCO3` (stereo not given), for which the growth is -10.2% (active).

With `CN(C)c1ccc2cc3c(cc2c1)Oc1ccccc1N3.[Cl][Zn][Cl]`, the growth is -10.4% (active).

In the case of `CC1(C)CC[C@]23CC[C@]4(C)[C@H](CC[C@@H]5[C@@]6(C)C/C(=C/c7cccnc7)C(=O)C(C)(C)[C@@H]6CC[C@]54C)[C@H]2[C@H]1OC3=O`, the growth is 56.9% [100 µM].

For `O=S(=O)(NCCNc1nccc(-c2c(-c3ccc(F)c(O)c3)nc3sccn23)n1)c1ccc(F)cc1`, the growth is 29.3%.

Take `COc1ccc(-c2nc3ccc(Cc4ccc5nc(-c6ccc(OC)cc6)[nH]c5c4)cc3[nH]2)cc1`: the growth was -20.2% (active).

For `O=C1c2cc3c(cc2-c2c1c1cc(Cl)c(Cl)cc1c(=O)n2C[C@H](O)CO)OCO3`, the growth is -54.1% (active).

Regarding `O=C1c2ccc3c4c(ccc(c24)C(=O)N1CCNCc1ccccc1)C(=O)N(CCNCc1ccccc1)C3=O`, the growth is -62.9% (active).

In the case of `C=C1C(=O)O[C@H]2[C@H]1CC/C(CNC(=O)c1cc3cc(OC)ccc3[nH]1)=C\CC[C@@]1(C)O[C@@H]21`, the growth was -67.7% (active).

Take `O=C(NNC(=O)c1ccc(NC(=O)c2ccccn2)cc1)Nc1ccc([N+](=O)[O-])cc1`: the growth is 94.2%.

Turning to `COc1ccc(C)cc1OC`, the growth is 137%.

Regarding `COc1ccc2[nH]cc(-c3nn4cc(-c5ccncc5)nc4s3)c2c1`, the growth was 29.2%.

On to `O=C(C[N+](=O)[O-])c1ccc(Cl)cc1`, for which the growth was 112%.

For `CCN(CC)CCOc1ccc(/C(=C(\C)Cc2ccc(OC)cc2)c2ccc(OC(=O)NCc3ccccc3)cc2)cc1`, the growth is 43.3%.

With `NCCNc1nc(Nc2ccc(-c3nc4ccccc4[nH]3)cc2)c2cn[nH]c2n1`, the growth is 57.2%.

`O=S(=O)(NCCNc1nccc(-n2cnc3ccccc32)n1)c1ccc(Cl)cc1`: the growth was 101%.

`CN1C(=O)C(C2=NN(C=O)C(c3ccc(F)cc3)C2)C(=O)N(C)C1=O` (stereo not given): the growth was 89.4%.

For the molecule `CCOC(=O)Cn1c(=O)c2sc3ncccc3c2n2nnc(-c3ccccc3)c12`, the growth was 119%.

In the case of `CCCCN[C@H]1CC[C@@]2(C)[C@@H](CC[C@@]3(C)[C@H]2[C@H](O)C[C@H]2/C(=C(\CCC=C(C)C)C(=O)OC)[C@@H](OC(C)=O)C[C@@]23C)[C@@H]1C`, the growth is 88.9%.

`COC(=O)/C=C1/SC(=NCc2ccccc2)N(CCc2c[nH]c3ccccc23)C1=O`: the growth is 81.1%.

In the case of `CCCCCCNC(=O)c1cc(NCc2cc(O)ccc2O)ccc1O`, the growth is 65.6%.

For the molecule `CC(=O)/C(N=Nc1ccc2oc(=O)ccc2c1)=C(\C)O`, the growth is 9.38% (active).

For `O=c1cc(-c2ccccc2)oc2cc(OCc3cn(Cc4ccc(F)cc4)nn3)cc(OCc3cn(Cc4ccc(F)cc4)nn3)c12`, the growth was 38.7%.

As for `O=C(/C=C\c1ccc(Cl)c(Cl)c1)c1ccccc1`, the growth is 79.8%.

`COc1cc(/C=N/Nc2ccccc2F)cc(OC)c1OC`: the growth was 97%.

With `COc1ccc(/C=C/C(=O)/C=C/c2cc3ccccc3[nH]c2=O)cc1`, the growth is 43.9%.

For `O=C(c1nc2ccccc2[nH]1)C1C(c2ccc([N+](=O)[O-])cc2)C2CC3CCCCC3N2[C@@]12C(=O)Nc1cc(Cl)ccc12` (stereo not given in full), the growth is -1.98% (active).

On to `CNC(=O)c1cc(Oc2ccc3c(c2)sc2nc(-c4ccc(NC(C)=O)cc4)cn23)ccn1`, for which the growth was 86.3%.

For `C#Cc1ccccc1NC(=O)c1sc2nc3c(cc2c1N)CCCCC3`, the growth is 119%.

`O=C(Cn1cc(COc2ncnc3c2cnn3-c2ccccc2)nn1)Nc1ccccn1`: the growth is 97.7%.

For the molecule `COc1cc(-c2nccc3cc4c(cc23)OCO4)cc(OC)c1OC`, the growth was -6.2% (active) and 5.32% (active).

For the molecule `CCCNc1nc(N(C)O)nc(N(C)O)n1`, the growth was 21.5%.

Turning to `Cc1c(C)c2c(c(C)c1OCC(=O)O)CC[C@@](C)(CCC[C@@H](C)CCC[C@@H](C)CCCC(C)C)O2`, the growth was 0.25% [50 µM] (active).

With `COc1ccc(/C=C2/CN(C(=O)c3ccc(C)cc3)C/C(=C\c3ccc(OC)cc3)C2=O)cc1`, the growth was 74.1%.

Consider `CC(=O)C1=C(O)C=C2Oc3c(C(=O)/C=C/c4cc(C(F)(F)F)cc(C(F)(F)F)c4)c(O)c(C)c(O)c3[C@]2(C)C1=O`, for which the growth is -69.3% (active).

As for `COc1ccc(-c2nc(Nc3ccc(-c4nc5ccccc5[nH]4)cc3)nc(N3CCOCC3)n2)cc1`, the growth was -1.23% (active).

On to `C[N+]1=C(/C=C/c2ccccc2Cl)C(C)(C)c2ccccc21`, for which the growth is 88.1%.

As for `COc1ccc(S(=O)(=O)N(C)c2oc(-c3ccc(Cl)cc3)nc2C#N)cc1`, the growth was 32.1%.

Turning to `O=C(/C=C/c1cccc(Cl)c1)c1ccccc1`, the growth was 82.8% and 74.6%.

As to `Cc1cc(NC(=O)Nc2cc(Cl)ccc2C)no1`, the growth is 105%.
